Measured values: ChEMBL document CHEMBL1961873, “Compounds: GSK PKIS; Assays: Nanosyn kinase panel” (2012)

What was measured:
[1] = target: High affinity nerve growth factor receptor (Homo sapiens) (UniProt P04629); settings: at 1 µM;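 further: each value is the mean percent inhibition of TRKA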
[2] = target: BDNF/NT-3 growth factors receptor (Homo sapiens) (UniProt Q16620); settings: at 0.1 µM
[3] = target: BDNF/NT-3 growth factors receptor (Homo sapiens) (UniProt Q16620); settings: at 1 µM
[4] = target: NT-3 growth factor receptor (Homo sapiens) (UniProt Q16288); settings: at 0.1 µM
[5] = target: NT-3 growth factor receptor (Homo sapiens) (UniProt Q16288); settings: at 1 µM
[6] = target: T1, Tyrosine-protein kinase TXK (Homo sapiens) (UniProt P42681); settings: at 0.1 µM
T1 sequence (whole entry): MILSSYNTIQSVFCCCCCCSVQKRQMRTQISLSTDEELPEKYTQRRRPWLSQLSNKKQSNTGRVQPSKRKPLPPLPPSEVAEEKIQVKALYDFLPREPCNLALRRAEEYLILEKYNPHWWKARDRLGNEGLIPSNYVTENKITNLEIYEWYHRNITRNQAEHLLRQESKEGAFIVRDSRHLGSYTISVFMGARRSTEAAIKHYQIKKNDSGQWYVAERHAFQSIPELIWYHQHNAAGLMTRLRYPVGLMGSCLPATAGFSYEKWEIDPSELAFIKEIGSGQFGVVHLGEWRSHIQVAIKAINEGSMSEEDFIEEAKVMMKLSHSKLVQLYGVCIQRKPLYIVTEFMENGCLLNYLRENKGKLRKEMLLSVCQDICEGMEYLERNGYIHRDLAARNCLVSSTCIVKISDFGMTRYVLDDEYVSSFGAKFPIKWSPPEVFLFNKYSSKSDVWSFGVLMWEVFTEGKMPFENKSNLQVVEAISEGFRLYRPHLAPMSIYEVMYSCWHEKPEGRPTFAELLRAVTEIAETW

[7] = target: T1, Tyrosine-protein kinase TXK (Homo sapiens); settings: at 1 µM
[8] = target: Non-receptor tyrosine-protein kinase TYK2 (Homo sapiens) (UniProt P29597); settings: at 0.1 µM;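 further: each value is a mean of the inhibition readings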
[9] = target: T2, Dual specificity protein kinase TTK (Homo sapiens) (UniProt P33981); settings: at 1 µM;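 further: reported figures are mean TTK inhibition at 1 µM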
T2 sequence (whole entry): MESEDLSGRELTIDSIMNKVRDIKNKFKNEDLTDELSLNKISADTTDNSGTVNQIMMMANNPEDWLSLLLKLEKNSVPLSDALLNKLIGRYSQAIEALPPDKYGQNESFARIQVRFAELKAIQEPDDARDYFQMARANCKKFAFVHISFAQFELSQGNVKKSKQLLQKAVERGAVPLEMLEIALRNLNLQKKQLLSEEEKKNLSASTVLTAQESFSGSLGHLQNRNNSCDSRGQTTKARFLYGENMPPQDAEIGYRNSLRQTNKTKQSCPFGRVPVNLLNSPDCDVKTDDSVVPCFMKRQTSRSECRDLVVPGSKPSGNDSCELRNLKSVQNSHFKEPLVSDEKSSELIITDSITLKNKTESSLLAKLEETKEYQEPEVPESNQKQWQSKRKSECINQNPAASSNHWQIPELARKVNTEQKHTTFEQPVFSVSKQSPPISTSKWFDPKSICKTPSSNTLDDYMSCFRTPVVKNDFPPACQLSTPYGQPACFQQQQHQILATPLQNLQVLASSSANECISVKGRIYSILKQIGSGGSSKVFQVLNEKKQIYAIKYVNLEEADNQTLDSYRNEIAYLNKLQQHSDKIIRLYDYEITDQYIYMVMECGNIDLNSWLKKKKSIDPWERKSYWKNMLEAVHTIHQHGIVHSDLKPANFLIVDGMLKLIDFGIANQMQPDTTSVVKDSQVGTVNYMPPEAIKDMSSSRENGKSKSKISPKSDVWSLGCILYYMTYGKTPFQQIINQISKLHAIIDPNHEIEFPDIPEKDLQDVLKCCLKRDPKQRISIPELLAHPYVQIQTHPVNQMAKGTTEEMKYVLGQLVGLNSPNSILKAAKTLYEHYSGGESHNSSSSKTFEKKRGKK

[10] = target: T3, Aurora kinase A (Homo sapiens) (UniProt O14965); settings: at 0.1 µM
T3 sequence (whole entry): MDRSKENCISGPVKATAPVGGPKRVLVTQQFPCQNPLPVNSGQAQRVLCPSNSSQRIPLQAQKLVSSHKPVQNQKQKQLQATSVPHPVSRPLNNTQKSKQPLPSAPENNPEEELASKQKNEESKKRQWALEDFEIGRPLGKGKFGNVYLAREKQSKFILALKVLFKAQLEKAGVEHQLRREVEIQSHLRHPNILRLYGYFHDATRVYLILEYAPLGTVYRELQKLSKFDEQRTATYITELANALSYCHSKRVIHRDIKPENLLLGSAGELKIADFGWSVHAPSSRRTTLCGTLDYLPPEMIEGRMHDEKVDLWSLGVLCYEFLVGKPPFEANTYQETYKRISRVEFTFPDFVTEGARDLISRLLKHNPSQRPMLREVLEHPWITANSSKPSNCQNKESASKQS

[11] = target: T3, Aurora kinase A (Homo sapiens); settings: at 1 µM
[12] = target: Aurora kinase B (Homo sapiens) (UniProt Q96GD4); settings: at 0.1 µM
[13] = target: Aurora kinase B (Homo sapiens) (UniProt Q96GD4); settings: at 1 µM
[14] = target: T4, Aurora kinase C (Homo sapiens) (UniProt Q9UQB9); settings: at 0.1 µM
T4 sequence (whole entry): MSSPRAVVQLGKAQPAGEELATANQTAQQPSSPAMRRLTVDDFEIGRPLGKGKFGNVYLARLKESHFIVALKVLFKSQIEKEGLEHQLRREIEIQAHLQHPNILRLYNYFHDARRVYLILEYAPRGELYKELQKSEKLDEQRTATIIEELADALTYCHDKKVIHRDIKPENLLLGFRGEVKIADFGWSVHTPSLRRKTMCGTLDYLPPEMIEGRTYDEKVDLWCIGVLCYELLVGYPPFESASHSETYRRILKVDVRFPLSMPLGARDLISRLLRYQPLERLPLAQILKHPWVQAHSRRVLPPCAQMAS

[15] = target: T4, Aurora kinase C (Homo sapiens); settings: at 1 µM
[16] = target: Serine/threonine-protein kinase 10 (Homo sapiens) (UniProt O94804); settings: at 0.1 µM
[17] = target: Serine/threonine-protein kinase 10 (Homo sapiens) (UniProt O94804); settings: at 1 µM
[18] = target: T5, Mitogen-activated protein kinase kinase kinase kinase 2 (Homo sapiens) (UniProt Q12851); settings: at 0.1 µM
T5 sequence (whole entry): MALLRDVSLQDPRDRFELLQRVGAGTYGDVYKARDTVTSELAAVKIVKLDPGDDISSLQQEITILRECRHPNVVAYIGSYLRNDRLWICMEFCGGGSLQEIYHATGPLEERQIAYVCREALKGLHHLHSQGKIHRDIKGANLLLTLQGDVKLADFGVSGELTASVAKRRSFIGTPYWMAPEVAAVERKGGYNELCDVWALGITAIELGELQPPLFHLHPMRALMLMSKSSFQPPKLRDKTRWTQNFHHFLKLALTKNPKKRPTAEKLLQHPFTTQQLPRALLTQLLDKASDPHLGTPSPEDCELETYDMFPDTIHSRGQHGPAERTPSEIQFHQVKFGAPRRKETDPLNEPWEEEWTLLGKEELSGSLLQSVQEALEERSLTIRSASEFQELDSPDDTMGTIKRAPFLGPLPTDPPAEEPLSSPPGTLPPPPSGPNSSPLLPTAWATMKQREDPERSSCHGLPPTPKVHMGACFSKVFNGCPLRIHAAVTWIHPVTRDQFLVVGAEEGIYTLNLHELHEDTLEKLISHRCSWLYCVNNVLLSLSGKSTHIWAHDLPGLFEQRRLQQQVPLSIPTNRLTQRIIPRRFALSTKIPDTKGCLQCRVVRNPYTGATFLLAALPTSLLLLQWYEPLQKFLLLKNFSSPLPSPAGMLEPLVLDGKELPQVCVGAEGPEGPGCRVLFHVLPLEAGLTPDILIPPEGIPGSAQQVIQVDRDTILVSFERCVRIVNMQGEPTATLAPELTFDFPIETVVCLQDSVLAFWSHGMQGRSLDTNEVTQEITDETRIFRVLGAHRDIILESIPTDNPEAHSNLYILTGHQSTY

[19] = target: T5, Mitogen-activated protein kinase kinase kinase kinase 2 (Homo sapiens); settings: at 1 µM
[20] = target: Mitogen-activated protein kinase kinase kinase kinase 4 (Homo sapiens) (UniProt O95819); settings: at 0.1 µM
Chain of Mitogen-activated protein kinase kinase kinase kinase 4 (Homo sapiens) (O95819 2-1239 limits assumed): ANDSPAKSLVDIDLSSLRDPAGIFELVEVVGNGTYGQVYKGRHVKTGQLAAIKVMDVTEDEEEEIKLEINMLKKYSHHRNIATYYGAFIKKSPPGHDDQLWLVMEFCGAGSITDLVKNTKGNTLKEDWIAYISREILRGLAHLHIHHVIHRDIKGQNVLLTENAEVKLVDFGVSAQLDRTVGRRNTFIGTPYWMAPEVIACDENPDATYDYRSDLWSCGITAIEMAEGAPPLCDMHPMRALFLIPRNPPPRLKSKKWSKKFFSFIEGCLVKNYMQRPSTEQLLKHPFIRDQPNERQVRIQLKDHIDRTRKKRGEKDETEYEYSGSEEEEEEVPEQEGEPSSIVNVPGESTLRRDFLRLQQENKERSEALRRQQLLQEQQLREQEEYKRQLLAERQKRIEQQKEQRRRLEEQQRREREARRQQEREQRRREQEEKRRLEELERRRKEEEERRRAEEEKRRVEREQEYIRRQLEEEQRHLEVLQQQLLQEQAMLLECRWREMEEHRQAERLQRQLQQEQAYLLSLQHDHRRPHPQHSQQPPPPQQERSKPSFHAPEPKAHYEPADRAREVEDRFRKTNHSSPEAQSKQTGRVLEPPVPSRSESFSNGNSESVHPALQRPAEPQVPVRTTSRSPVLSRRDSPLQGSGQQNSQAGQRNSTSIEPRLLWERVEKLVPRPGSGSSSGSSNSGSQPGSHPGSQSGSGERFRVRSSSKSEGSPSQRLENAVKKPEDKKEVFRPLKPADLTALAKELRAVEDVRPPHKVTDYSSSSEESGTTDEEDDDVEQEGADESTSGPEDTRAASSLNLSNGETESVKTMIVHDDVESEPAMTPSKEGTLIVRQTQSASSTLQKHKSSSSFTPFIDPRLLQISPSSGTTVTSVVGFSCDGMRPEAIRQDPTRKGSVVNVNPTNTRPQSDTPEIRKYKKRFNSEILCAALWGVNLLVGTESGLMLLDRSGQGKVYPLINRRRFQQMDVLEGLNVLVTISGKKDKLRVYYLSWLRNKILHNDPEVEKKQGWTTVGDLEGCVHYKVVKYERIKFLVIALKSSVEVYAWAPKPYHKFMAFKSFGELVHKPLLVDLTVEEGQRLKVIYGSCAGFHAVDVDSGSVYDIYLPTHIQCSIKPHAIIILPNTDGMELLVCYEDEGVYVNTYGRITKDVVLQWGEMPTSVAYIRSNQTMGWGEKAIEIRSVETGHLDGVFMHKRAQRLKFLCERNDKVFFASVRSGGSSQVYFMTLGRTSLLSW

Chain of BDNF/NT-3 growth factors receptor (Homo sapiens) (Q16620 32-822 limits assumed): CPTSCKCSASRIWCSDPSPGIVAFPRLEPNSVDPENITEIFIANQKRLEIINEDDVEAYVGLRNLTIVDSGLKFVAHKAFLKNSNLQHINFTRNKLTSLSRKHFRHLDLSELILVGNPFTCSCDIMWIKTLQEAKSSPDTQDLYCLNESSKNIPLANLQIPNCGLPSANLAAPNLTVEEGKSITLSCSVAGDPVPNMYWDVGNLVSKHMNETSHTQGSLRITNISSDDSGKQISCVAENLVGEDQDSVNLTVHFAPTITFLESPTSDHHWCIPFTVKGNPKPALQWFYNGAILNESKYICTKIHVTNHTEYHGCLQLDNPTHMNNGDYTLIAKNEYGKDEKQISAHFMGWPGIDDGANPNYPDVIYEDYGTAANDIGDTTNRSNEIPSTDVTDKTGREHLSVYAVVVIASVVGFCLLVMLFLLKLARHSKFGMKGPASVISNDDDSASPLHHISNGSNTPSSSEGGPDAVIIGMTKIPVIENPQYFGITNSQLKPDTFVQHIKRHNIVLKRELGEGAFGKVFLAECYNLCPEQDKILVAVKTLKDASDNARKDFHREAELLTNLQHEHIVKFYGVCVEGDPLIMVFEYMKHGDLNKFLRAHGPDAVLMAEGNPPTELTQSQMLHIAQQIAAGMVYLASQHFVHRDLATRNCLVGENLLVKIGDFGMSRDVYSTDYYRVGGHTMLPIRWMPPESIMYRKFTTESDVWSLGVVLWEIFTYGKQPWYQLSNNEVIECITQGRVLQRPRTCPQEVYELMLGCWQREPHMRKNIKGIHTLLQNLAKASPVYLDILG
Chain of High affinity nerve growth factor receptor (Homo sapiens) (P04629 33-796 limits assumed): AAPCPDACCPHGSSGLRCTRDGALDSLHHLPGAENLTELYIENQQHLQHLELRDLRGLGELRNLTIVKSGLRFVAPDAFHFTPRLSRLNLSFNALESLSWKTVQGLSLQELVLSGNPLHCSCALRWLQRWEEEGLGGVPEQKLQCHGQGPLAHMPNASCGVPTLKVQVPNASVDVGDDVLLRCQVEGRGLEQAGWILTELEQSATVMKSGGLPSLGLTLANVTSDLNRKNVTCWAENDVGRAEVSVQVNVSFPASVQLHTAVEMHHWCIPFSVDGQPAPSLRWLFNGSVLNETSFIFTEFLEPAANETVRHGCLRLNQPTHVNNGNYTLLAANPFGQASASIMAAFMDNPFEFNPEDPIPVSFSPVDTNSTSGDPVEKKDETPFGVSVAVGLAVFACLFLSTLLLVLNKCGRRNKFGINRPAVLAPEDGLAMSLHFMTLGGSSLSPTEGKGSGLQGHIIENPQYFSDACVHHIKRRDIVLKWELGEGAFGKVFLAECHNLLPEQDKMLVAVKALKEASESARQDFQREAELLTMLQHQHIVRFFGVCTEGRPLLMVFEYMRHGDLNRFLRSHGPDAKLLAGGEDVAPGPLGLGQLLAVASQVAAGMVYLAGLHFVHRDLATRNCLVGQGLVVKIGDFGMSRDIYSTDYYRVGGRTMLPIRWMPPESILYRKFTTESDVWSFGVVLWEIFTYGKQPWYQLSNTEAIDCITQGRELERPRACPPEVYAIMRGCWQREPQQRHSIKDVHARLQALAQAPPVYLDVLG
Chain of NT-3 growth factor receptor (Homo sapiens) (Q16288 32-839 limits assumed): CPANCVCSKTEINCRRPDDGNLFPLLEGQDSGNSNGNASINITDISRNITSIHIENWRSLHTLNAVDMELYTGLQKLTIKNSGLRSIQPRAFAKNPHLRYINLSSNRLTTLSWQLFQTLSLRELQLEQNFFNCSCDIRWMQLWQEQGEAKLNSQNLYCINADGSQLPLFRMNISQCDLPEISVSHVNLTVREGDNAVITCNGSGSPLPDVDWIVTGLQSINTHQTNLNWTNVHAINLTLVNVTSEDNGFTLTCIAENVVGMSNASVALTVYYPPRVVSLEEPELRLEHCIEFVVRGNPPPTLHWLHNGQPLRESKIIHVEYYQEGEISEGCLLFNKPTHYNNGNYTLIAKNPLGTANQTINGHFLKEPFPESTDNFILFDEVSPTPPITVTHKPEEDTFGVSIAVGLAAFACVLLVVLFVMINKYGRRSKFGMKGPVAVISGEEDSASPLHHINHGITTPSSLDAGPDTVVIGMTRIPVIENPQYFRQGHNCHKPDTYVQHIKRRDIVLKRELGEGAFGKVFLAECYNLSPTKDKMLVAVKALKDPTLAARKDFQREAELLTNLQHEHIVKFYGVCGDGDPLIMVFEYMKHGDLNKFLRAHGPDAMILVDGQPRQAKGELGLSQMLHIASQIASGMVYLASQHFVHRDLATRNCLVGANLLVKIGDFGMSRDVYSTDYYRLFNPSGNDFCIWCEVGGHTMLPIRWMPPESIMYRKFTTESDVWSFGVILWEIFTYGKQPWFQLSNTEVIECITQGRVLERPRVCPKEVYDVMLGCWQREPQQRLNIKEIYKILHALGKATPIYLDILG
Chain of Serine/threonine-protein kinase 10 (Homo sapiens) (O94804 whole entry, looked up): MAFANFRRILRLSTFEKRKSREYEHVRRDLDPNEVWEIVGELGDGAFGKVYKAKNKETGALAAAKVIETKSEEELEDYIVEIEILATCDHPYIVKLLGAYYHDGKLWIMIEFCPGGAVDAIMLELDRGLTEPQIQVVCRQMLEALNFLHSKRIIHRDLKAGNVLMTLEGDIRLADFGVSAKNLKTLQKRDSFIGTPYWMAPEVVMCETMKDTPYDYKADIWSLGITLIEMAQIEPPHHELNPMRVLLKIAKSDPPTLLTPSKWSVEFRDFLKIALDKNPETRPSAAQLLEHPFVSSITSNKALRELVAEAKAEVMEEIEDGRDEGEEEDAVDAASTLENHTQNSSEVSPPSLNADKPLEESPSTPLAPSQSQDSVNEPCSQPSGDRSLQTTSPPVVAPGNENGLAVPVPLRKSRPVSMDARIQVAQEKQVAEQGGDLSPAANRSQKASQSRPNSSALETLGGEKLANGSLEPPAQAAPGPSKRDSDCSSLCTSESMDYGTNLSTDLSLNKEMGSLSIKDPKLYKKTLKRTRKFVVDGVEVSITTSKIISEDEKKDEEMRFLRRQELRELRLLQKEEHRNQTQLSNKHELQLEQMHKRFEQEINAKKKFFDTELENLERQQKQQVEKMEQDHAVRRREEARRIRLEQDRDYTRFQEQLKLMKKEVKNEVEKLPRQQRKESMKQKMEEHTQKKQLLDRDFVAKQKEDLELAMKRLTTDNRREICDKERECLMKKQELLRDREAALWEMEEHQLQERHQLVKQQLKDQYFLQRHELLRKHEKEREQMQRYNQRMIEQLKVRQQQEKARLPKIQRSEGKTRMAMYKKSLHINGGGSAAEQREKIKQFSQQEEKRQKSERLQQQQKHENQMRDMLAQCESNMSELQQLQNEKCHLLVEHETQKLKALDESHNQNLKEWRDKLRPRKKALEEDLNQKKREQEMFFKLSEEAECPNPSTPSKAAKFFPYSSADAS
Chain of Aurora kinase B (Homo sapiens) (Q96GD4 whole entry): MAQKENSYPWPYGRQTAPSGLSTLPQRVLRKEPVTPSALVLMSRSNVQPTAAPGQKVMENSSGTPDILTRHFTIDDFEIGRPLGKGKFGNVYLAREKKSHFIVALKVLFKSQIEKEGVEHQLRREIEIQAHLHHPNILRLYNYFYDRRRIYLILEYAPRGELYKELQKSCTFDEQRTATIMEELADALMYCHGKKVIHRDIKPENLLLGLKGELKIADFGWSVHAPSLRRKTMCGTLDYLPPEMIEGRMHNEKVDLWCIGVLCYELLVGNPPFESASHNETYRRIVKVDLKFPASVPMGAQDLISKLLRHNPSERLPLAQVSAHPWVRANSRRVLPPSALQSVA

Structure (SMILES)	inhibition [1]	inhibition [2]	inhibition [3]	inhibition [4]	inhibition [5]	inhibition [6]	inhibition [7]	inhibition [8]	inhibition [9]	inhibition [10]	inhibition [11]	inhibition [12]	inhibition [13]	inhibition [14]	inhibition [15]	inhibition [16]	inhibition [17]	inhibition [18]	inhibition [19]	inhibition [20]
COc1ccc(-c2ccncc2)cc1C(N)=O	6.42%	3.52%	3.6%	4.78%	4.79%	4.98%	5.36%	-2.48%	8.41%	2.92%	4.17%	5.11%	7.24%	1.6%	5.22%	8.76%	12.9%	0.72%	3.34%	4.28%
O=C1NC(=O)C(c2cccc(Cl)c2)=C1Nc1ccc(O)c(Cl)c1	2.57%	-0.13%	0.31%	-0.33%	1.68%	2.35%	3.52%	3.26%	4.84%	2.24%	11.1%	1.17%	6.09%	1.02%	13.1%	6.26%	46.3%	4%	21.3%	1.83%
CC1=C(C(=O)Nc2ccc3[nH]ncc3c2)C(c2ccc(F)cc2)NC(=O)N1 (centres undefined)	3.3%	0.91%	4.06%	0.06%	5.04%	1.25%	3.78%	1.26%	1.11%	7.75%	62.7%	3.96%	18.5%	2.09%	26.9%	1.26%	5.18%	1.97%	3.21%	7.49%
CCn1c(-c2nonc2N)nc2ccncc21	-0.79%	-1.44%	-3.63%	-2.79%	-1.79%	0.17%	3.88%	0.97%	6.38%	2.36%	6.98%	0.79%	3.04%	0.9%	6.04%	2.02%	4.14%	1.41%	3.01%	2.18%
COc1cc2ncn(-c3cc(O[C@H](C)c4ccccc4Cl)c(C(N)=O)s3)c2cc1OC	12.4%	8.25%	43.3%	16.1%	62.6%	5.04%	15.8%	-0.55%	13.2%	2.7%	30.1%	8.7%	37.9%	4.62%	50.7%	99.3%	88%	13.6%	47.4%	4.5%
O=C1NC(=O)C(N2CCc3ccccc32)=C1c1ccc(Cl)cc1	3.04%	3.69%	7%	2.99%	4.89%	5.42%	8.99%	-4.08%	2.25%	2.79%	15.5%	5.02%	13.8%	3.07%	15.9%	7.48%	8.68%	1.87%	6.3%	4.26%
CS(=O)(=O)Nc1ccc(N/C=C2\C(=O)Nc3ccccc32)cc1	46.7%	11.2%	58.6%	14.1%	57%	-1.93%	1.85%	3.51%	18.9%	7.34%	47.6%	7.77%	43%	6.66%	61.1%	-2.57%	0.71%	2.65%	18.6%	18.1%
O=C(Nc1n[nH]c2nc(-c3ccco3)c(Br)cc12)C1CC1	3.72%	-0.07%	1.56%	1.75%	4.33%	2.71%	5.55%	-1.26%	-3.66%	2.52%	45.6%	5.16%	14.5%	2.71%	29.4%	6.48%	11.3%	-0.14%	2.51%	4.76%
Nc1nc(-c2ccccn2)c(-c2ccc3ncccc3n2)s1	1.12%	2.11%	2.56%	1.67%	4.07%	2.05%	3.04%	-3.74%	7.95%	2.15%	9.43%	1.61%	8.29%	2.42%		2.91%	5.82%	0.08%	2.92%	5.35%
CS(=O)(=O)CCNCc1ccc(-c2ccc3ncnc(Nc4ccc(OCc5ccccc5)c(Cl)c4)c3c2)o1	4.84%	2.92%	2.87%	1.98%	2.17%	1.26%	1.47%	1.67%	6.09%	0.56%	1.2%	2.22%	10.4%	1.18%	7.9%	1.97%	8.82%	3.3%	7.74%	2.21%
O=C1NC(=O)C(c2ccccc2Cl)=C1Nc1cccc(O)c1	0.59%	1.19%	1.88%	0.46%	4.4%	3.39%	4.53%	-5.26%	-9.72%	3.17%	11.6%	2.88%	7.74%	1.84%	7.14%	8.75%	49.3%	1.12%	2.09%	3.71%
[O-][S+]1CCN(Cc2ccc(-c3ccc4ncnc(Nc5ccc(OCc6ccccc6)c(F)c5)c4c3)o2)CC1	1.44%	1.84%	1.51%	0.84%	2.26%	2.49%	3.34%	-3.81%	12.9%	2.01%	5.78%	1.65%	4.29%	0.94%	7.34%	2.71%	6.62%	0.36%	1.57%	3.5%
CS(=O)(=O)CCNCc1nc(-c2ccc3ncnc(Nc4ccc(F)c(Cl)c4)c3c2)cs1	1.47%	0.48%	4.21%	1.55%	2.39%	3.78%	15.9%	-3.38%	6.34%	1.71%	9.04%	3.41%	6.36%	2.51%	-0.59%	5.44%	27.7%	1.34%	2.52%	3.38%
